# Results taken from PubChem BioAssay AID1159580 (chemical genetic matrix, 2015).
# The whole screen tested about 5,500 compounds, of which about 2,000 (36%) were called active. Not shown: some 18% with an inconclusive outcome. This is one part of the list. Unmarked numbers belong to inactive results. No stated cut-off is given here; in the data, active means normalized growth mostly below about 0.91 (no sharp cut-off); inconclusive means no clear call, values can overlap the other calls; inactive means mostly above about 0.92.
# Assay: chemical genetic growth profiling, strain panel (AID 1159580);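 further: tested at 20 µM; growth read once vehicle control cultures reached saturation at 30 °C; 1 = growth at the plate median or of vehicle wells; lower values mean less growth of the strain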
# Conditions: S. cerevisiae deletion strains, growth OD
# [1] = locus YCL061C, strain MRC1, active compounds read low
structure (smiles),measurement,setting,value
Cc1oc(C(C)(C)C)cc1C(=O)Nc1ccc([N+](=O)[O-])cc1,normalized growth,"locus YAL013W, strain DEP1, active compounds read low",0.903 (active)
same,normalized growth,"locus YBR229C, strain ROT2, active compounds read low",0.976
same,normalized growth,[1],0.984
same,normalized growth,"locus YDL101C, strain DUN1, active compounds read low",1.03
same,normalized growth,"locus YDR150W, strain NUM1, active compounds read low",0.786 (active)
same,normalized growth,"locus YEL061C, strain CIN8, active compounds read low",0.911
same,normalized growth,"locus YGR078C, strain PAC10, active compounds read low",0.98
same,normalized growth,"locus YHR030C, strain SLT2, active compounds read low",0.584 (active)
same,normalized growth,"locus YHR087W, strain rtc3, active compounds read low",0.958
same,normalized growth,"locus YJR043C, strain POL32, active compounds read low",0.966
same,normalized growth,"locus YJR075W, strain HOC1, active compounds read low",0.974
same,normalized growth,"locus YLR039C, strain RIC1, active compounds read low",0.678 (active)
same,normalized growth,"locus YLR058C, strain SHM2 (second series), active compounds read low",0.992
same,normalized growth,"locus YLR085C, strain ARP6, active compounds read low",0.813
same,normalized growth,"locus YLR262C, strain YPT6, active compounds read low",0.786 (active)
same,normalized growth,"locus YML094W, strain GIM5, active compounds read low",0.873
same,normalized growth,"locus YMR219W, strain ESC1, active compounds read low",0.997
same,normalized growth,"locus YMR263W, strain SAP30, active compounds read low",0.943
same,normalized growth,"locus YMR307W, strain GAS1, active compounds read low",0.752
same,normalized growth,"locus YNL153C, strain GIM3, active compounds read low",0.998
same,normalized growth,"locus YNL298W, strain CLA4 (second series), active compounds read low",0.788 (active)
same,normalized growth,"locus YNL322C, strain KRE1, active compounds read low",0.996
same,normalized growth,"locus YNR030W, strain Alg12, active compounds read low",0.816 (active)
same,normalized growth,"locus YOL006C, strain TOP1, active compounds read low",0.88
same,normalized growth,"locus YPL055C, strain LGE1, active compounds read low",0.688 (active)
same,normalized growth,"locus YPL241C, strain CIN2, active compounds read low",0.997
same,normalized growth,"locus YPR135W, strain CTF4, active compounds read low",0.484 (active)
COC(=O)C1=COC(OC2OC(CO)C(O)C(O)C2O)C2C(C)CC(=O)C12 (centres undefined),normalized growth,"locus YAL021C, strain ccr4, active compounds read low",1.03
same,normalized growth,"locus YAL026C, strain drs2, active compounds read low",1.02
same,normalized growth,"locus YAL030W, strain snc1, active compounds read low",1.03
same,normalized growth,"locus YBL061C, strain skt5, active compounds read low",1.02
same,normalized growth,"locus YBR009C, strain hhf1, active compounds read low",1.01
same,normalized growth,"locus YBR023C, strain chs3, active compounds read low",1.03
same,normalized growth,"locus YBR171W, strain sec66, active compounds read low",1.04
same,normalized growth,"locus YBR231C, strain swc5, active compounds read low",1.04
same,normalized growth,"locus YBR279W, strain paf1, active compounds read low",1.03
same,normalized growth,"locus YCL011C, strain gbp2, active compounds read low",1.03
same,normalized growth,"locus YCL016C, strain dcc1, active compounds read low",1.02
same,normalized growth,[1],1.03
same,normalized growth,"locus YCL069W, strain vba3, active compounds read low",1.03
same,normalized growth,"locus YCR088W, strain abp1, active compounds read low",1.03
same,normalized growth,"locus YDL005C, strain med2, active compounds read low",1.04
same,normalized growth,"locus YDL040C, strain nat1, active compounds read low",1.03
same,normalized growth,"locus YDR001C, strain nth1, active compounds read low",1.03
same,normalized growth,"locus YDR069C, strain doa4, active compounds read low",1.02
same,normalized growth,"locus YDR137W, strain rgp1, active compounds read low",1.07
same,normalized growth,"locus YDR159W, strain sac3, active compounds read low",1.01
same,normalized growth,"locus YDR195W, strain ref2",1.02
same,normalized growth,"locus YDR297W, strain sur2, active compounds read low",1.02
same,normalized growth,"locus YDR334W, strain swr1, active compounds read low",1.03
same,normalized growth,"locus YDR335W, strain msn5, active compounds read low",1.03
same,normalized growth,"locus YDR392W, strain spt3, active compounds read low",0.935
same,normalized growth,"locus YEL003W, strain gim4, active compounds read low",1.03
same,normalized growth,"locus YEL037C, strain rad23, active compounds read low",1.02
same,normalized growth,"locus YEL061C, strain CIN8 (second series), active compounds read low",1.03
same,normalized growth,"locus YER015W, strain faa2, active compounds read low",1.04
same,normalized growth,"locus YER016W, strain bim1, active compounds read low",1.04
same,normalized growth,"locus YER111C, strain swi4, active compounds read low",1.03
same,normalized growth,"locus YER155C, strain BEM2 (second series), active compounds read low",1.02
same,normalized growth,"locus YFR010W, strain ubp6, active compounds read low",1.03
same,normalized growth,"locus YGL167C, strain pmr1, active compounds read low",1.03
same,normalized growth,"locus YGL173C, strain kem1, active compounds read low",1.03
same,normalized growth,"locus YGL227W, strain vid30, active compounds read low",1.03
same,normalized growth,"locus YGL240W, strain doc1, active compounds read low",1.02
same,normalized growth,"locus YGL253W, strain hxk2, active compounds read low",1.05
same,normalized growth,"locus YHR013C, strain ard1, active compounds read low",1.07
same,normalized growth,"locus YHR027C, strain rpn1, active compounds read low",1.03
same,normalized growth,"locus YHR142W, strain chs7, active compounds read low",1.04
same,normalized growth,"locus YJL092W, strain hpr5, active compounds read low",1.03
same,normalized growth,"locus YJL095W, strain BCK1 (second series), active compounds read low",1.03
same,normalized growth,"locus YJL115W, strain asf1, active compounds read low",1.02
same,normalized growth,"locus YJL129C, strain trk1, active compounds read low",1.06
same,normalized growth,"locus YJL154C, strain vps35, active compounds read low",1.02
same,normalized growth,"locus YJL164C, strain tpk1, active compounds read low",1.01
same,normalized growth,"locus YJL166W, strain qcr8, active compounds read low",1.05
same,normalized growth,"locus YJL187C, strain SWE1, active compounds read low",1.04
same,normalized growth,"locus YKL160W, strain elf1, active compounds read low",1.04
same,normalized growth,"locus YKR026C, strain gcn3, active compounds read low",1.03
same,normalized growth,"locus YKR091W, strain srl3, active compounds read low",1.02
same,normalized growth,"locus YLL001W, strain dnm1, active compounds read low",1.05
same,normalized growth,"locus YLL026W, active compounds read low",1.02
same,normalized growth,"locus YLL041C, strain sdh2, active compounds read low",1.02
same,normalized growth,"locus YLR027C, strain aat2, active compounds read low",1.02
same,normalized growth,"locus YLR221C, strain rsa3, active compounds read low",1.03
same,normalized growth,"locus YLR258W, strain gsy2, active compounds read low",1.01
same,normalized growth,"locus YLR262C, strain YPT6 (second series), active compounds read low",1.05
same,normalized growth,"locus YLR320W, strain mms22, active compounds read low",1.04
same,normalized growth,"locus YLR342W, strain FKS1, active compounds read low",1.03
same,normalized growth,"locus YLR357W, strain rsc2, active compounds read low",1.05
same,normalized growth,"locus YLR370C, strain arc18, active compounds read low",1.03
same,normalized growth,"locus YLR384C, strain iki3, active compounds read low",1.02
same,normalized growth,"locus YML120C, strain ndi1, active compounds read low",1.03
same,normalized growth,"locus YMR058W, strain fet3, active compounds read low",1.03
same,normalized growth,"locus YMR125W, strain sto1, active compounds read low",1.04
same,normalized growth,"locus YMR129W, active compounds read low",1.03
same,normalized growth,"locus YMR205C, strain PFK2, active compounds read low",1.05
same,normalized growth,"locus YMR231W, strain pep5, active compounds read low",1.03
same,normalized growth,"locus YNL071W, strain lat1, active compounds read low",1.04
same,normalized growth,"locus YNL209W, strain ssb2, active compounds read low",1.02
same,normalized growth,"locus YNL248C, strain rpa49, active compounds read low",1.06
same,normalized growth,"locus YNL322C, strain KRE1 (second series), active compounds read low",1.03
same,normalized growth,"locus YNR049C, strain mso1, active compounds read low",1.02
same,normalized growth,"locus YOR001W, strain rrp6, active compounds read low",0.987
same,normalized growth,"locus YOR070C, strain gyp1, active compounds read low",1.02
same,normalized growth,"locus YOR080W, strain dia2, active compounds read low",1.02
same,normalized growth,"locus YOR083W, strain WHI5, active compounds read low",1.04
same,normalized growth,"locus YOR106W, strain vam3, active compounds read low",1.09
same,normalized growth,"locus YOR265W, strain rbl2, active compounds read low",1.01
same,normalized growth,"locus YOR270C, strain vph1, active compounds read low",1.11
same,normalized growth,"locus YOR290C, strain snf2, active compounds read low",1.03
same,normalized growth,"locus YPL051W, strain arl3, active compounds read low",1.04
same,normalized growth,"locus YPL078C, strain atp4, active compounds read low",1.06
same,normalized growth,"locus YPL106C, strain sse1, active compounds read low",1.01
same,normalized growth,"locus YPL240C, strain hsp82, active compounds read low",1.02
